# Values of other authors, collected in PubChem BioAssay AID977611.
# Out of some 3,900 compounds screened, about 3,900 (100%) were called active. Cut-off not given; nearly all actives show Kd up to about 4200 µM. So high a share suggests a set chosen from earlier hits. This is one part of the list. Numbered stars: 1 amine (or outer) side, 2 acyl side, 3 side chain; on linkers, the order of the positions; unused ones are H or OH. *1 amine or outer side, *2 acyl side, *3 side chain or, on linkers, in order; H or OH if unused. Positions of bridges follow the written chain, without caps; N, C: chain ends. Where a SMILES comes first, the peptide text is derived from it. Non-standard residues stand in square brackets, D forms with d. Square brackets hold non-standard residues; d marks the D form. Residues, ends and D or L forms follow the SMILES beside them. Bridges are numbered along the chain shown (N, C = ends). Peptide text beside a SMILES is read from it. [ ]: non-standard residue; d: D form. Lys(Me3) = C[N+](C)(C)CCCC[C@H](N)C(=O)O; Orn(CH(NH2)2) = NC(N)NCCC[C@H](N)C(=O)O; X2 = CNC(N)NCCC[C@H](N[*:1])C(=O)[*:2]; TBMB = c1c(C[*:1])cc(C[*:3])cc1C[*:2]
# Experiment: PubChem AID 977611
# Conditions: PDB protein-ligand complexes, literature Kd
smiles,measurement,setting,value
CC(C)[C@@H]1NC(=O)[C@H](CCC(=O)O)NC(=O)[C@H](Cc2ccc(O)cc2)NC(=O)[C@H](CCCNC(N)N)NC(=O)[C@H](CO)NC(=O)[C@@H](NC(=O)[C@H](C)N)CSCc2cc3cc(c2)CSC[C@H](NC(=O)[C@H](CC(=O)O)NC1=O)C(=O)N[C@@H](CCCNC(N)N)C(=O)NCC(=O)N[C@@H](CCCNC(N)N)C(=O)NCC(=O)N[C@@H](CO)C(=O)N[C@@H](C)C(=O)N[C@H](C(=O)O)CSC3 (H-ACS[Orn(CH(NH2)2)]YEVDC[Orn(CH(NH2)2)]G[Orn(CH(NH2)2)]GSAC-OH; linker 2-9-16 via TBMB),Kd,"protein: Urokinase-type plasminogen activator, PDB entry 3qn7",0.157 µM (active)
CC(C)C[C@@H]1NC(=O)[C@H](C)NC(=O)[C@H](CCCNC(N)N)NC(=O)[C@H](CO)NC(=O)[C@H](CO)NC(=O)[C@H](CC(C)C)NC(=O)[C@H](CC(N)=O)NC(=O)[C@H](Cc2ccc(O)cc2)NC(=O)[C@H](CCC(N)=O)NC(=O)[C@@H](N)CSSC[C@@H](C(=O)O)NC(=O)[C@H](CCCCN)NC1=O,Kd,"protein: cetuximab Fab, PDB entry 4gw5",3.5 µM (active)
CSCC[C@@H]1NC(=O)[C@H](CCC(=O)O)NC(=O)[C@H](Cc2ccc(O)cc2)NC(=O)[C@H](CO)NC(=O)[C@H](CC(=O)O)NC(=O)[C@H](C)NC(=O)CNC(=O)[C@@H](N)CSSC[C@@H](C(=O)O)NC(=O)[C@H](CCCCN)NC(=O)[C@H](CCCNC(N)N)NC(=O)[C@H](C(C)C)NC(=O)CNC(=O)[C@H](CC(=O)O)NC(=O)[C@H](CCC(=O)O)NC(=O)[C@H](CCC(=O)O)NC1=O (H-CGADSYEMEEDGV[Orn(CH(NH2)2)]KC-OH; disulfide 1-16),Kd,"protein: mAb175 Antibody targeting a locally misfolded region of tumor associated EGFR, PDB entry 3g5y",0.035 µM (active)
same,Kd,"protein: mAb806 Antibody targeting a locally misfolded region of tumor associated EGFR, PDB entry 3g5v",0.016 µM (active)
CC(C)C[C@@H]1NC(=O)[C@H](CCCNC(N)N)NC(=O)[C@H](CCCNC(N)N)NC(=O)[C@H]([C@@H](C)O)NC(=O)[C@H](CO)NC(=O)[C@H](CC(C)C)NC(=O)[C@H](CC(=O)O)NC(=O)[C@H](Cc2ccccc2)NC(=O)[C@H](CCC(N)=O)NC(=O)[C@@H](N)CSSC[C@@H](C(=O)O)NC(=O)[C@H](CCCCN)NC1=O,Kd,"protein: cetuximab Fab, PDB entry 4gw1",0.43 µM (active)
OC(C[n+]1cccc(F)c1)([P+](O)(O)O)[P+](O)(O)O,Kd,"protein: Leshmaniasis major Farnesyl diphosphate synthase, PDB entry 4k10",0.12 µM (active)
OC(C[n+]1cccc(-c2ccccc2)c1)([P+](O)(O)O)[P+](O)(O)O,Kd,"protein: Leshmaniasis major Farnesyl diphosphate synthase, PDB entry 4jzb",0.342 µM (active)
Oc1ccccc1CNc1cc(NCc2ccccc2O)ncn1,Kd,"protein: Caspase-6, PDB entry 4nbn",44 µM (active)
Cc1cccnc1NCc1ccccc1O,Kd,"protein: proCaspase-6, PDB entry 4nbk",136 µM (active)
C[C@@H]1OC[C@@H](O)[C@H](O)[C@@H]1O,Kd,"protein: PUTATIVE FUCOSE-BINDING LECTIN PROTEIN(R17A mutant), PDB entry 3zi8",2.2 µM (active)
C=C(CC[C@]12O[C@H](C(=O)O)[C@@](O)(C(=O)O)[C@](C(=O)O)(O1)[C@H](OC(=O)/C=C/[C@@H](C)C[C@@H](C)CC)[C@H]2O)[C@@H](OC(C)=O)[C@H](C)Cc1ccccc1,Kd,"protein: Dehydrosqualene synthase, PDB entry 3vje",0.0097 µM (active)
same,Kd,"protein: Squalene synthase, PDB entry 3vjc",0.0189 µM (active)
COc1ccc(CNC(=O)c2cc3ccccc3cc2CN(C)Cc2cccc(OC)c2C(=O)O)cc1,Kd,"protein: HIV integrase, PDB entry 4cig",214 µM (active)
C=CCN(Cc1ccccc1C(=O)NCc1ccc(OC)cc1)Cc1ccc2c(c1C(=O)O)OC[C@H](CCC(=O)O)O2,Kd,"protein: INTEGRASE, PDB entry 4ceb",1080 µM (active)
COc1ccc(CNC(=O)c2cc3c(cc2CN(C)Cc2cccc(OC)c2C(=O)O)OCO3)cc1,Kd,"protein: HIV integrase, PDB entry 4cjr",793 µM (active)
O=C(O)CCC(=O)C1=CC=C[C@@H](O)[C@@H]1C(=O)O,Kd,"protein: E. Coli 2-succinyl-6-hydroxy-2,4-cyclohexadiene-1-carboxylate synthase (MenH), PDB entry 4myd",28 µM (active)
Nc1ccc(C(=O)N[C@@H](C(=O)NO)c2ccc(-n3cccn3)cc2)cc1,Kd,"protein: M17 leucyl aminopeptidase A-M17, PDB entry 4r7m",0.011 µM (active)
COC(=O)N1CC[C@@H]2[C@H]1CCC[C@@]2(O)C#Cc1cccc(C)c1,Kd,"protein: Metabotropic glutamate receptor 5, Lysozyme, Metabotropic glutamate receptor 5 chimera, PDB entry 4oo9",0.00086 µM (active)
CO[C@@H]1O[C@@H](C(=O)O)[C@@H](O[C@H]2O[C@H](CO)[C@@H](O)[C@H](OS(O)(O)O)[C@H]2NS(O)(O)O)[C@H](O)[C@H]1OS(O)(O)O,Kd,"protein: Fibroblast growth factor 2 FGF2, PDB entry 4oee",1.73 µM (active)
CO[C@@H]1O[C@@H](C(=O)O)[C@@H](O[C@H]2O[C@H](COS(O)(O)O)[C@@H](O)[C@H](OS(O)(O)O)[C@H]2NS(O)(O)O)[C@H](O)[C@H]1OS(O)(O)O,Kd,"protein: Fibroblast growth factor 2 FGF2, PDB entry 4oeg",9.01 µM (active)
O=C(O)[C@@H]1O[C@@H](O)[C@H](OS(O)(O)O)[C@@H](O)[C@@H]1O[C@H]1O[C@H](COS(O)(O)O)[C@@H](O[C@@H]2O[C@@H](C(=O)O)[C@@H](O[C@H]3O[C@H](COS(O)(O)O)[C@@H](O[C@@H]4O[C@@H](C(=O)O)[C@@H](O[C@H]5O[C@H](COS(O)(O)O)[C@@H](O)[C@H](O)[C@H]5NS(O)(O)O)[C@H](O)[C@H]4OS(O)(O)O)[C@H](O)[C@H]3NS(O)(O)O)[C@H](O)[C@H]2OS(O)(O)O)[C@H](O)[C@H]1NS(O)(O)O,Kd,"protein: SONIC HEDGEHOG PROTEIN, PDB entry 4c4n",0.8 µM (active)
CO[C@@H]1O[C@@H](C(=O)O)[C@@H](O[C@H]2O[C@H](COS(O)(O)O)[C@@H](O)[C@H](O)[C@H]2NS(O)(O)O)[C@H](O)[C@H]1OS(O)(O)O,Kd,"protein: Fibroblast growth factor 2 FGF2, PDB entry 4oef",17.5 µM (active)
O=C(O)[C@H]1CCCN1C(=O)CCCCC(=O)N1CCC[C@@H]1C(=O)O,Kd,"protein: Serum Amyloid P Component, PDB entry 4avt",0.0088 µM (active)
CC(C)[C@@H]1NC(=O)[C@@H](NC(=O)[C@H](Cc2ccc(O)cc2)NC(=O)[C@@H]2CCCN2C(=O)[C@H](C)N)CSSC[C@@H](C(=O)O)NC(=O)[C@H](CO)NC(=O)[C@H](Cc2c[nH]c3ccccc23)NC(=O)[C@H](CO)NC(=O)CNC(=O)[C@H](CCCN=C(N)N)NC(=O)[C@H](Cc2ccc(O)cc2)NC1=O,Kd,"protein: Ephrin type-A receptor 4 EphA4 LBD, PDB entry 4w50",1.4 µM (active)
CC(C)[C@@H]1NC(=O)[C@@H](NC(=O)[C@H](Cc2ccc(O)cc2)NC(=O)[C@@H]2CCCN2C(=O)[C@H](C)N)CSSC[C@@H](C(N)=O)NC(=O)[C@H](CO)NC(=O)[C@H](Cc2c[nH]c3ccccc23)NC(=O)[C@H](CO)NC(=O)CCNC(=O)[C@H](CCCN=C(N)N)NC(=O)[C@H](Cc2ccc(O)cc2)NC1=O,Kd,"protein: Ephrin type-A receptor 4 EphA4 LBD, PDB entry 4w4z",0.03 µM (active)
C[C@H](NC(=O)[C@@H](NC(=O)[C@H](CCC(N)=O)NC(=O)[C@H](CCCCN)NC(=O)[C@@H](N)[C@@H](C)O)[C@@H](C)O)C(=O)N[C@@H](CCCNC(N)N)C(=O)N[C@@H](CCCC[N+](C)(C)C)C(=O)N[C@@H](CO)C(=O)O (H-TKQTA[Orn(CH(NH2)2)][Lys(Me3)]S-OH),Kd,"protein: SHH1 SAWADEE, PDB entry 4iur",2.63 µM (active)
CNC(N)NCCC[C@H](NC(=O)[C@H](C)N)C(=O)N[C@H](C(=O)N[C@@H](CCCC[N+](C)(C)C)C(=O)N[C@@H](CCC(N)=O)C(=O)N[C@H](C(=O)N[C@@H](C)C(=O)N[C@@H](CCCNC(N)N)C(=O)N[C@@H](CCCCN)C(=O)N[C@@H](C)C(=O)N[C@@H](C)C(=O)NCC(=O)O)[C@@H](C)O)[C@@H](C)O (some centres undefined) (H-A[X2]T[Lys(Me3)]QTA[Orn(CH(NH2)2)]KAAG-OH),Kd,"protein: RAG2-PHD, PDB entry 2v85",34.6 µM (active)
C[C@H](N)C(=O)N[C@@H](CCCNC(N)N)C(=O)N[C@H](C(=O)N[C@@H](CCCCN)C(=O)N[C@@H](CCC(N)=O)C(=O)N[C@H](C(=O)N[C@@H](C)C(=O)N[C@@H](CCCNC(N)N)C(=O)N[C@@H](CCCC[N+](C)(C)C)C(=O)N[C@@H](CO)C(=O)O)[C@@H](C)O)[C@@H](C)O,Kd,"protein: Histone-lysine N-methyltransferase NSD3, PDB entry 4gng",290 µM (active)
CC(C)C[C@H](N)C(=O)N[C@@H](C)C(=O)N[C@H](C(=O)N[C@@H](CCCCN)C(=O)N[C@@H](C)C(=O)N[C@@H](C)C(=O)N[C@@H](CCCNC(N)N)C(=O)N[C@@H](CCCC[N+](C)(C)C)C(=O)N[C@@H](CO)C(=O)O)[C@@H](C)O (H-LATKAA[Orn(CH(NH2)2)][Lys(Me3)]S-OH),Kd,"protein: Polycomb protein, PDB entry 1pdq",5 µM (active)
